# ChEMBL document CHEMBL3988442, “University of Dundee, Small-Polar-MMV Screening Library” (2021)
# Hit rate of the full screen: of about 69,000 compounds, about 950 (1.4%) showed an effect of 50% or more. For the sample, strong results were picked, then their nearest neighbours and some compounds at random.
# Test system: Mycobacterium tuberculosis
# Test: Cornell M. t heat shock assay; note: in the data most compounds retested in dose-response had high values
# Format: functional, organism-based
# Parameters: dose or concentration left out as unconfirmed
row,Structure (SMILES),Percent Effect
1,CN1CC(C)(C)CN(C(=O)CCc2ccccc2)CC1=O,21.51%
2,O=C(c1c[nH]c2ccccc2c1=O)N1CCSCC1,105.4%
3,O=C(O)C(F)(F)F.O=C(O)C(F)(F)F.O=C(O)C(F)(F)F.c1ccc(NCc2cn3c(n2)CN(Cc2cccnc2)CC3)nc1,2.185%
4,O=C1C[C@H]2CC[C@@H](CN1)N2c1cc(-c2ccccc2F)nc2ccnn12,8.242%
5,O=C(CCC(=O)N1CCC(c2noc3cc(F)ccc23)CC1)NC1CC1,83.45%
6,CCN(CCN(C)C)c1nc(CCN)nc2sc(C)c(C)c12,91.54%
7,O=C(Cc1ccc(F)cc1)N1CCn2cc(Cn3cccn3)nc2C1.O=C(O)C(F)(F)F,1.862%
8,Cc1noc(C)c1CN(C)C(C)c1cccs1 (stereo not given),7.19%
9,O=C1CCCN1CCN1CCCC(c2ccn[nH]2)C1 (stereo not given),4.433%
10,Cc1ccc2cc(C(=O)NCCN3CCS(=O)(=O)CC3)c(C)nc2c1,96.87%
11,Cc1nc(CN2CCc3nc(N4CCCC4)nc(NC(C)C)c3C2)cs1,104.3%
12,Cc1nc(CNCC2CCCN2c2cccnn2)oc1C (stereo not given),-4.447%
13,CC(C)c1nc(CN2CCc3onc(-c4cccc(F)c4)c3C2)no1,35.68%
14,Cc1nc2ccccc2nc1CN1CCCC1Cn1cncn1 (stereo not given),3.442%
15,CCc1ccc2c(C3CN(CC4CCC4)C3)ncn2c1.O=C(O)C(F)(F)F,59.23%
16,CC[C@H]1CN2CC[C@H]1C[C@@H]2CNC(=O)Nc1ccccc1,-5.923%
17,C1CCCN(CC2CCCN(Cc3noc(C4CC4)n3)C2)CC1 (stereo not given),7.551%
18,O=C(c1ccc(-c2cccc3c2CCNC3)o1)N1CCOCC1,23.74%

row,Structure (SMILES),Percent Effect
1,CN(C)S(=O)(=O)N1CCC[C@]2(C[C@@H](Oc3ncccc3F)CO2)C1.O=C(O)C(F)(F)F,-8.336%
2,CN(C)c1ncnc2c1CCN(CC1CCCC1)CC2.O=C(O)C(F)(F)F,2.211%
3,CC(C)Nc1nc(N2CCCC2)nc2c1CN(C(C)C)CC2,101.9%
4,C[C@@H]1CN(Cc2c[nH]c(CC3CCCC3)n2)CC[C@]1(C)O,-1.066%
5,O=C(CCn1c(=O)oc2ccccc21)NCC(O)c1ccc(Cl)cc1 (stereo not given),-3.948%
6,Cc1ccc(CN2CC[C@H]3OCC[C@@H](C(=O)N4CCCCO4)[C@@H]3C2)o1.O=C(O)C(F)(F)F,-16.6%
7,Cc1cc(NCCc2cnccn2)nc(-c2ccccc2O)n1,15.98%
8,Cc1cc(-c2cnn(CCNC(=O)C3CC3)c2C2CC2)on1,-1.703%
9,O=C(CC1CCCC1)N1CCC(c2cc3ncccc3c(O)n2)CC1,63.36%
10,Cl.c1cnc2[nH]c(C3CCCNC3)c(CN3CCCOCC3)c2c1 (stereo not given),-14.8%
11,Cc1cnn(CC2CCCN2CC(=O)Nc2cc(C)on2)c1 (stereo not given),-31.38%
12,CCNC(=O)NC(=O)CNC(C)(C)c1ccc2c(c1)OCCO2,11.57%
13,Cc1noc(NC(=O)c2ccc(Br)o2)n1,-6.271%
14,CCCN(CCn1c(=O)oc2ccccc21)CC1CC1,105%
15,O=C(O)C(F)(F)F.c1ccc(CN2Cc3nccn3CC(Cn3cncn3)C2)nc1 (stereo not given),-29.71%
16,COc1ccc(CN2CCC3(CC2)CC(CC(=O)NC(C)C)CO3)cc1.O=C(O)C(F)(F)F (stereo not given),0.5964%
17,CCCN(C(=O)c1cccnc1)c1nc2c(s1)CCc1c-2cnn1C,19.23%
